# Assay outcomes: PubChem, Broad Institute
# Compounds with a hit are over-represented: about 8.1% of the library has one in this group of screens.
# Shh pathway inh: blocks Sonic Hedgehog signaling; Shh-LIGHT2 Gli-luciferase reporter, 30 h; inhibition, % (concentration not given with the values); 22,000 tested, 2.1% active;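 active means mean inhibition across valid replicates above about 65%, limit read from the data; inconclusive means mean under the limit, yet half or more replicates past it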;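 further: pathway switched on by Shh-conditioned medium diluted 1 in 25 in low serum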
# MITF inh: MITF inhibition; TRPM1 promoter luciferase, luminescence, 24 h; inhibition, % (test concentration not listed); 37,000 tested, 0.28% active; in the data active means inhibition above about 85%; inconclusive means no clear call, values can overlap the other calls; inactive means below about 68%;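 further: human melanocyte line stably carrying TRPM1 promoter luciferase reporter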
# NOMO-1 viab: STK33 inhibitor candidate reducing NOMO-1 cell viability; NOMO-1 AML viability, CellTiter-Glo luminescence, 72 h; inhibition, % (test concentration not listed); 37,000 tested, 7.5% active; AID 2330; in the data active means inhibition above about 80%; inconclusive means no clear call, values can overlap the other calls
# * hit, by the source's call; ? = inconclusive; nt = no result given.
SMILES,Shh pathway inh,MITF inh,NOMO-1 viab
CC(=O)O[C@@H]1CC2C(C)(C)CCC[C@]2(C)C2CC[C@]3(C)C(=CC(=O)O[C@H]3c3ccoc3)[C@@]21C (stereo not given in full),-4,43,99*
Cc1ccc(S(=O)(=O)N2Cc3ccccc3C(C)CC23CCCCC3)cc1 (stereo not given),-39,-6,88*
CCc1ccc(NC(=O)CN(C)S(=O)(=O)c2ccc3ccccc3c2)cc1,nt,20,26
COc1ccc(N(CC(=O)Nc2cc(C)ccc2C)S(C)(=O)=O)cc1OC,nt,-11,42
C[C@@H]1CCCCO[C@@H](CN(C)S(=O)(=O)c2ccc(Cl)cc2)[C@@H](C)CN([C@H](C)CO)C(=O)c2cc(NC(=O)c3ccccc3)ccc2O1,46,31,88*
O=C1C(c2c(O)[nH]c3ccccc23)=Nc2ccccc21,-46,-1,50
C[C@@H]1CN([C@@H](C)CO)C(=O)c2cccc(NC(=O)Nc3cccc4ccccc34)c2O[C@H]1CN(C)C(=O)Nc1ccc(C(F)(F)F)cc1,4,20,44
COc1ccc(NC(=O)C(=O)NCCCO)c(OC)c1,nt,-29,-32
C[C@@H]1CN([C@H](C)CO)C(=O)c2cccc(NC(=O)c3nc4ccccc4s3)c2O[C@H]1CN(C)Cc1ccc(C(F)(F)F)cc1,-13,25,101*
C[C@@H]1CN([C@H](C)CO)C(=O)c2cccc(NC(=O)c3ccc(-c4nccs4)cc3)c2O[C@@H]1CN(C)CC1CCCCC1,-4,-9,2
C[C@@H]1CN([C@H](C)CO)C(=O)c2cccc(NC(=O)C3CCOCC3)c2O[C@H]1CN(C)Cc1ccc(C(=O)Nc2ccccc2N)cc1,nt,-15,19
C[C@@H]1CN([C@@H](C)CO)C(=O)c2cccc(NS(=O)(=O)c3ccc(Cl)cc3)c2O[C@@H]1CN(C)Cc1ccc(C(=O)Nc2ccccc2N)cc1,nt,35,128*
O=C(CSc1nnc(-c2cccc(Br)c2)n1-c1ccccc1)Nc1ccccc1[N+](=O)[O-],nt,12,18
Clc1ccc(-c2nc(Sc3nc(-c4cccs4)ns3)n[nH]2)cc1,-29,6,11
COc1ccc(/C=N/n2cnnc2)cc1,nt,2,8
CC1(C)CC(N=Cc2ccco2)CC(C)(C)N1,nt,-3,-14
C[C@@H]1CN([C@H](C)CO)C(=O)Cc2cc(NC(=O)C3CCCCC3)ccc2O[C@@H]1CN(C)CC1CCCCC1,76*,-8,1
C[C@@H]1CN([C@H](C)CO)C(=O)c2cc(NC(=O)Nc3ccc(C(F)(F)F)cc3)ccc2O[C@H]1CN(C)Cc1ccccc1,10,-13,76
CSc1sc(/C(C)=N\O)c2c1/C(=N\O)CC(C)(C)C2,nt,5,41
C[C@@H]1CCCCO[C@H](CN(C)Cc2ccc(C(F)(F)F)cc2)[C@@H](C)CN([C@H](C)CO)C(=O)c2cc(NC(=O)NC3CCCCC3)ccc2O1,40,13,94*
Cc1ccc(S(=O)(=O)Nc2ccc3c(c2)CC(=O)N([C@H](C)CO)C[C@H](C)[C@H](CN(C)Cc2ccc(Oc4ccccc4)cc2)O3)cc1,-22,13,111*
COc1ccc(OC)c(-n2c(=S)[nH]c3cc(C(=O)NCc4ccc(F)cc4)ccc3c2=O)c1,77*,4,17
C[C@H](CO)N1C[C@H](C)[C@@H](CN(C)S(C)(=O)=O)Oc2c(NC(=O)CCCCCC(=O)Nc3ccccc3N)cccc2C1=O,nt,-13,25
O=C1NCC2(CCN(CCc3ccccc3)CC2)O1,13,12,-10
C[C@@H]1CN([C@H](C)CO)C(=O)Cc2cc(NC(=O)CCCCCC(=O)Nc3ccccc3N)ccc2O[C@@H]1CN(C)CC1CCCCC1,nt,5,133*
SMILES,Shh pathway inh,MITF inh,NOMO-1 viab
CCCCC/C=C\C/C=C\CCCCCCCC(=O)OC(CO)COP(=O)(O)OCC[N+](C)(C)C (stereo not given),-29,nt,nt
COc1ccc(NC(=O)Nc2cccc3c2O[C@@H](CN(C)Cc2ccc(Oc4ccccc4)cc2)[C@H](C)CN([C@@H](C)CO)C3=O)cc1,0,40,91*
c1ccc(-c2ccc3ccccc3n2)nc1,-163,40,104*
C[C@@H]1CN([C@H](C)CO)C(=O)c2cccc(NC(=O)Nc3ccc(C(F)(F)F)cc3)c2O[C@@H]1CN(C)C(=O)NC1CCCCC1,-53,27,117*
CCOc1cc(S(=O)(=O)NCc2ccco2)ccc1Cl,nt,-10,5
C[C@@H]1CN([C@H](C)CO)C(=O)c2cc(NC(=O)Nc3ccc(C(F)(F)F)cc3)ccc2O[C@@H]1CN(C)Cc1ccc(Oc2ccccc2)cc1,17,3,?
CC(C)(C)C(=O)Nc1c(Cl)sc2nccc(=O)n12,nt,-7,-12
O=C(COc1ccccc1)Nc1ccc2nn(-c3ccc(Cl)cc3)nc2c1,nt,-70,16
C[C@H]1CN([C@@H](C)CO)C(=O)c2cccc(NC(=O)NC3CCCCC3)c2O[C@H]1CN(C)S(=O)(=O)c1ccc(F)cc1,103*,24,34
Cc1cc(OCC(=O)Nc2ccc(O)c(-c3nc4ccccc4o3)c2)ccc1Cl,nt,42,107*
COc1cc(NC(=O)CCn2cnc3ccccc3c2=O)c(OC)cc1Cl,nt,-6,21
C[C@@H]1CN([C@@H](C)CO)C(=O)c2cc(NC(=O)C3CCCCC3)ccc2O[C@H]1CN(C)Cc1ccc(Oc2ccccc2)cc1,25,28,100*
COc1ccc(CN(C)C[C@@H]2Oc3c(NC(=O)Nc4ccc(OC)cc4)cccc3C(=O)N([C@H](C)CO)C[C@H]2C)cc1,16,21,65
CCCCCC(=O)O[C@]1(C(C)=O)CCC2C3CCC4=CC(=O)CC[C@]4(C)C3CC[C@@]21C (stereo not given in full),96*,13,110*
Cc1cc(Br)ccc1NC(=O)Cn1ccc([N+](=O)[O-])n1,nt,-7,23
CCOC(=O)c1nnn2c1nc(N(CC)CC)c1ccccc12,nt,8,8
O=C(CSc1nc2ccc([N+](=O)[O-])cc2[nH]1)Nc1cc(C(F)(F)F)cc(C(F)(F)F)c1,nt,87*,130*
C[C@@H]1CN([C@H](C)CO)C(=O)c2cccc(NC(=O)c3nc4ccccc4s3)c2O[C@@H]1CN(C)S(=O)(=O)c1ccccc1,-7,9,12
C[C@@H]1CCCCO[C@@H](CN(C)S(=O)(=O)c2ccc(Cl)cc2)[C@@H](C)CN([C@H](C)CO)C(=O)c2cc(NS(=O)(=O)c3ccc(Cl)cc3)ccc2O1,71*,53,91*
C[C@@H]1CN([C@@H](C)CO)C(=O)c2cc(NS(=O)(=O)c3cccs3)ccc2O[C@@H]1CN(C)Cc1ccc(-c2ccccc2)cc1,36,19,91*
Cc1cc(C(F)(F)F)nn1CCCNC(=O)c1cccs1,nt,4,8
Cc1ccc(S(=O)(=O)Nc2cccc3c2O[C@@H](CN(C)C(=O)NC2CCCCC2)[C@@H](C)CN([C@H](C)CO)C3=O)cc1,?,12,100*
C[C@H](CO)N1C[C@H](C)[C@H](CN(C)Cc2ccc(Cl)c(Cl)c2)Oc2ccc(NS(C)(=O)=O)cc2CC1=O,5,-8,4
O=C1CSCC(=O)N1c1cccnc1,-15,6,-2
C[C@@H]1CN([C@H](C)CO)C(=O)c2cccc(NC(=O)Nc3ccc(C(F)(F)F)cc3)c2O[C@@H]1CN(C)Cc1ccc(Cl)c(Cl)c1,31,10,76
Nc1ccc(S(=O)(=O)C(F)(F)F)cc1,-3,-16,-9
C[C@@H]1CN([C@@H](C)CO)C(=O)Cc2cc(NC(=O)Nc3ccccc3)ccc2O[C@@H]1CN(C)S(=O)(=O)c1ccc(Cl)cc1,27,22,77
